Rows were chosen to be rich in hits. Some 1.5% of all compounds tested hit in one or more screens of this group.
FBPA coupling cs: counter-screen for Giardia aldolase inhibitors: coupling enzyme system; AID 2472; coupling enzyme system counterscreen, AmpLite Red fluorescence; actives 0.67% (n = 290,000); activity change, negative = inhibition, % at 58.2 µM, hits read low; in the data active = activity change below about -30%
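Coupling enzymes only (glyceraldehyde-3-phosphate) + compound, at 57.5 uM final, 10 min RT; add substrate/coupling/AmpLite Red mix, 20 min RT; fluorescence ex 525/em 598 nm. Actives flag coupling-system interference.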
TrxR1 substrate: rat thioredoxin reductase 1 substrate activity; actives 0.01% (n = 390,000); AID 588456; Potency, µM (series often up to 114 µM), for the others: at the highest dose activity change, negative = substrate turnover; purified TrxR1 substrate turnover, NADPH consumption readout; also: potency is read from the fitted curve at half-maximal effect; nearly all actives have a fitted effect of over 50% in size
Target sequence (O89049 whole entry, looked up): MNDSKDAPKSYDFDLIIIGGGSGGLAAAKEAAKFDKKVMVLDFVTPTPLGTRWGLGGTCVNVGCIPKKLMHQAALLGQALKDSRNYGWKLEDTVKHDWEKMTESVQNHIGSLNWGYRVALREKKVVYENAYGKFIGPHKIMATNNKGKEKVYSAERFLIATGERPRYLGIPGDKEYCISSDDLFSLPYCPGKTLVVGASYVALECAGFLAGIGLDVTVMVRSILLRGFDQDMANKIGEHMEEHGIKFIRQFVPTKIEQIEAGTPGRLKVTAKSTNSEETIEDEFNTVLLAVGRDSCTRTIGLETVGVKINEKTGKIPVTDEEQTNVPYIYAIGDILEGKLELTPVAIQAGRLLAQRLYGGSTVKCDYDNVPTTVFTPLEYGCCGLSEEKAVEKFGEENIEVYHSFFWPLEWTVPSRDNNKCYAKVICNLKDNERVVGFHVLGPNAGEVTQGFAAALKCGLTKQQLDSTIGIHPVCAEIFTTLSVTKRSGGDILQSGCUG
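Rat TrxR1, dispensed at 90 nM, was prereduced with 400 uM NADPH (final) for 5 min at ~22 deg C, then incubated with compound 15 min before 400 uM selenite. A first-read NADPH fluorescence drop versus no-compound background flagged substrates.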
mIDH1 inhibitor: blocks human mutant IDH1 R132H enzyme. O75874. IDH1-R132H enzyme, NADPH consumption, diaphorase/resazurin fluorescence. Potency, µM (top dose mostly 76.6 µM), for inactives: at the highest dose activity change, negative = inhibition, actives largely listed as inhibitors. actives 0.093% (n = 390,000). AID 602179; also: potency is read from the fitted curve at half-maximal effect; nearly all actives have a fitted effect of over 65% in size
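IDH1-R132H (0.5 ug/mL) preincubated 30 min with compound, then NADPH (0.016 mM) and alpha-KG (2 mM) added; 80 min at RT, pH 7.5. Remaining NADPH coupled via diaphorase/resazurin to fluorescence (540/590 nm); concentration-response curves normalized to no-enzyme control.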
Eya2 phos inh: inhibitors of human Eya2 phosphatase activity | recombinant Eya2, OMFP fluorescence dephosphorylation (OMFP is methylfluorescein phosphate) | Potency, µM (top dose mostly 76.9 µM), for the others: top-dose activity, negative = inhibition, usual class: inhibitors | actives 0.006% (n = 330,000) | O00167 | AID 488837; also: potency is read from the fitted curve at half-maximal effect
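Eya2 protein (added as 0.2 uM solution) was preincubated with compound for 10 min at ambient temperature in 50 mM HEPES pH 7.5, 50 mM NaCl, 5 uM MgCl2, 0.05% BSA, 1 mM DTT. OMFP (added at 50 uM) then reacted 10 min; fluorescence read at 485/525 nm.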
rTrxR1 inhibitor: blocks rat thioredoxin reductase 1; O89049; recombinant rTrxR1, NADPH fluorescence consumption, selenite substrate; Potency, µM (highest dose often 114 µM), for inactives: at the highest dose activity change, negative = inhibition, actives largely listed as inhibitors; actives 1% (n = 390,000); also: potency is read from the fitted curve at half-maximal effect; nearly all actives have a fitted effect of over 65% in size
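Rat TrxR1 (90 nM in the dispensed reagent) was pre-reduced with 400 uM NADPH for 5 min at room temperature, then incubated with compound for 15 min. After 400 uM selenite was added, NADPH fluorescence (Ex 340/Em 450 nm) was followed for 8 min.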
* = called active by the depositor; ? = inconclusive; nt = no result given; [ ] = remark or other dose. Unless noted, calls follow the shape of the dose curve; as a rule, active = well fitted curve in the direction sought with a large enough effect; inconclusive = small, poorly fitted or top-dose-only effect, or another doubt; inactive = no such curve, though single readings can be large; an effect the other way counts as inactive or inconclusive. % is scaled to controls: 0 for no effect and ±100 for the full control effect.

SMILES	FBPA coupling cs	TrxR1 substrate	mIDH1 inhibitor	Eya2 phos inh	rTrxR1 inhibitor
CCOC(=O)c1cnc2ccc(OCC)cc2c1N1CCN(C)CC1	-39*	13%[57.1 µM]	3%	8%	35%[57.1 µM]
CC(=O)c1cccc(-n2c(CCC(=O)O)ccc2-c2ccc(C)cc2)c1	11	4%[57.1 µM]	-13%	6%	?
O=S(=O)(c1ccccc1)c1cc(O)ccc1O	-3	-14%[57.1 µM]	6%	19%	?
CC1CCCC(NC(=O)COC(=O)/C=C/c2ccco2)C1C (centres undefined)	nt	-1%	-2%	-4%	22µM*
CN(N=O)c1ccc(/C=C/c2ccnc3ccccc23)cc1	nt	-2%	nt	nt	4%
COc1ccc(C(=O)/C=C/C(=O)N(CC(=O)NC2CCCCC2)Cc2ccccc2OC)c(O)c1	2	8%[57.1 µM]	-14%	1%	?
Cc1cc(C)n2c(=O)c3ccc(Cl)cc3nc2c1C#N	5	4%[57.1 µM]	2%	2%	24%[57.1 µM]
CCC/C=C1/CCCOC(C(=O)NCc2ccc(C)o2)(C(F)(F)F)C1 (centres undefined)	-3	-9%	12%	5%	13µM*
COc1ccc(NC(=O)c2c(N)no[n+]2[O-])cc1	3	-3%	3%	21%	25%[57.1 µM]
CC1CCCCC1NC(=O)NC(=O)COC(=O)c1nccnc1N (centres undefined)	nt	413%	1%	-27%	?
COc1ccc2nc(Nc3sc4c(c3C(N)=O)CCCC4)sc2c1	3	-8%	0%	0%	14µM*
N#CC(C#N)=Cc1ccc(OC(=O)c2ccccn2)cc1	1	0%[57.1 µM]	1%	-5%	13µM*
C=C(C)[C@@H]1C2=CC(C(=O)OC)=C(C[C@@H](C(=C)C)[C@H]3O[C@H]3C3=C[C@H]1OC3=O)O2	nt	-7%	nt	nt	11µM*
CC(=O)Nc1ccc(C2=NNC(=Nc3ccc(S(=O)(=O)N4CCOCC4)cc3)SC2)cc1	-2	-8%	13µM*	-11%	-2%
CCOC(=O)CSC1=C(C#N)C(c2ccc(F)cc2)C(C(C)=O)=C(C)N1 (centres undefined)	-39*	7%	8%	-8%	-4%
CCN1C(=O)/C(=C\C=C2/C=CC=CN2CC)SC1=S	-31*	-12%	9%	1%	?
Cc1ccc(NC(=S)NCC2CCN(C(C)c3ccccc3)C2)cc1 (centres undefined)	0	1%	2%	-1%	-19%
Cc1ccc(C2CC(c3cccs3)=NN2C(=O)CCl)cc1 (centres undefined)	2	4%	5%	3%	13µM*
Cc1ccc(-c2ccc(NC(=O)C3C4C=CC(C4)C3C(=O)O)cc2)o1 (centres undefined)	3	-11%	-3%	-1%	22µM*
CSc1ccccc1OCc1cc(C(=O)N(C)Cc2ccc(C)o2)no1	-3	1%	1%	-3%	35µM*
COC(=O)[C@H](COC(C)(C)C)NC(=O)O[C@H]1C(=O)c2cc(OC)ccc2O[C@@H]1c1ccc(OC)c(Br)c1	0	nt	nt	nt	nt
Cc1ccc(-c2cc(C(=O)Nc3ccccn3)c3ccccc3n2)o1	0	15%[57.1 µM]	4%	2%	-70%
COc1ccc(NC(=S)NCCCN2CCCC2)cc1Cl	1	1%	4%	-4%	18%
CCOc1ccc(N2C(=O)CC(N3CCN(c4ccc([N+](=O)[O-])cc4)CC3)C2=O)cc1 (centres undefined)	1	-3%	-5%	-6%	25µM*
COc1cc2c(-c3cc(F)cc(F)c3)c(-c3ccsc3)oc(=O)c2cc1OC	nt	14%	-4%	12%	9%
SMILES	FBPA coupling cs	TrxR1 substrate	mIDH1 inhibitor	Eya2 phos inh	rTrxR1 inhibitor
CC(NC(=O)Cc1cc(F)cc(F)c1)C(=O)NC(C(=O)OC(C)(C)C)c1ccccc1 (centres undefined)	1	nt	nt	nt	nt
CN(C)c1ccc(C(=S)N2CCN(c3ccc([N+](=O)[O-])cc3)CC2)cc1	-30*	-11%	5%	-4%	-1%
O=C(CCN1C(=O)/C(=C/c2ccco2)SC1=S)Nc1ccc(C(=O)O)c(O)c1	4	-9%	0%	6%	45µM*
Oc1cc2cc(-c3csc(-c4ccc(F)cc4)n3)ccc2[nH]1	nt	4%	nt	nt	44%[0.0914 µM]
Cc1ccsc1C1NC(=O)c2c(sc3c2CCCC3)N1 (centres undefined)	0	0%	4%	10%	45µM*
CCOC(=O)C1=C(C)N=c2s/c(=C3/C(=O)Nc4ccccc43)c(=O)n2C1c1ccc(C)cc1 (centres undefined)	-1	-19%	-6%	1%	45µM*
COc1c(C2=CC(=O)N(C)C2=O)c2c(n1C)C(=O)c1ccccc1C2=O	-35*	nt	nt	nt	nt
COC(=O)C1=C(C(=O)OC)[C@@H]2N(C)c3ccccc3[C@@]23C[C@@H](C(=O)OC)N(S(=O)(=O)c2ccc4c(c2)OCCN4C)C3=N1	-2	nt	nt	nt	nt
Cc1nc2c(O)cccc2cc1CO	-37*	20%[0.0914 µM]	6%	13%	4%
c1coc(-c2cnc3ccccc3n2)c1	nt	nt	-4%	nt	nt
COc1cc(CCNC(C)=O)c(C(=O)/C=C/c2cccc(OC)c2OC)cc1OC	3	nt	nt	nt	nt
O=C1C(Cl)=C(NCCCO)C(=O)c2ccccc21	-38*	-13%	1%	-5%	-18%
C/C1=C\[C@@H](O)C(C(C)C)C(OC(=O)c2ccc(O)cc2)C/C(C)=C/CC1 (some centres undefined)	1	nt	nt	nt	nt
COc1ccc(C2C(O)C(c3c[nH]c4ccccc34)=NN2C(=O)CCl)cc1 (centres undefined)	0	-4%	-1%	-7%	13µM*
CCOC(=O)c1ccc(N2C(=O)c3n[nH]c(-c4ccco4)c3C2c2ccc(C)cc2)cc1 (centres undefined)	nt	-12%	-22%	nt	6%
COc1ccc2c(c1)O[C@@H](c1ccc3c(c1)OCO3)[C@H](OC(=O)NCCOc1ccccc1)C2=O	2	nt	nt	nt	nt
CNc1ncnc(Sc2nc(N)nc3nc[nH]c23)c1[N+](=O)[O-]	nt	13%[57.1 µM]	-1%	nt	1.3µM*
COc1ccc(-c2csc3nc(-c4cccnc4)nc(N4CCC(C(N)=O)CC4)c23)cc1OC	0	-4%	?	-4%	-13%
COc1ccc(C2=Nn3c(nnc3-c3ccc(OC)c(OC)c3)SC2)c(OC)c1	4	nt	nt	nt	nt
CC(=O)c1cccc(OCc2cc(C(=O)N(C)Cc3ccc(C)o3)no2)c1	-1	-3%	11%	4%	3.5µM*
